For 93 compounds, inhibition results are on record in PubChem BioAssay AID1645860 (Buhrlage Lab, Dana-Farber Cancer Institute and Novartis …, 2021).

Structures are written as SMILES. The campaign covered roughly 47,000 compounds. About 2,500 (5.3%) were called active. Rule as the data show it: active = inhibition above about 30%; inactive = the rest. The entries come from a sample that favours actives as a whole.

In the assay the target is Ubiquitin carboxyl-terminal hydrolase 30 (Homo sapiens) (UniProt Q70CQ3). Put plainly: blocks human USP30 ubiquitin-rhodamine cleavage (AID 1645860). To be noted: purified USP30, Ub-rhodamine cleavage fluorescence; at 25 µM; active compounds read high.
Sequence of Ubiquitin carboxyl-terminal hydrolase 30 (Homo sapiens) (Q70CQ3 whole entry, looked up): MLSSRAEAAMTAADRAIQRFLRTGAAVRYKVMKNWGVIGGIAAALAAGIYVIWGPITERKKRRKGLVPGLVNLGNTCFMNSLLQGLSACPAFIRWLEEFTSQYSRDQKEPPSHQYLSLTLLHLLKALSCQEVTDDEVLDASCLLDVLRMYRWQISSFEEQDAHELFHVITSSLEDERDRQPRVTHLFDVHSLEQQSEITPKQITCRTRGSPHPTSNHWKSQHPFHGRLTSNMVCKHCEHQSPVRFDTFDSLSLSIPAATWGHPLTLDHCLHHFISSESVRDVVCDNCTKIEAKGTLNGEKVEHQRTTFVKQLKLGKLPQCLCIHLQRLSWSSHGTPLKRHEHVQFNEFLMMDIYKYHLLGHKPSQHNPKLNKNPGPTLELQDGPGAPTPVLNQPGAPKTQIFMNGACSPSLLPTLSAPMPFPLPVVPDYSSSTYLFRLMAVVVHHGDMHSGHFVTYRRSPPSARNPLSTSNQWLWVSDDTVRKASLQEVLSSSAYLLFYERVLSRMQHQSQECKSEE
Regarding `CC(NC(=O)c1nc2n(n1)-c1ccccc1S(=O)(=O)N2)c1cc2ccccc2o1` (stereo not drawn), the inhibition was 0.0682% (inactive).
Under `Cc1ccc(CNC(=O)CC(c2ccccc2)c2ccccc2)cc1` stands 34.5% (active).
Consider `O=C(CN1C(=O)C2CCCC2=Nc2ccccc21)Nc1ccc(F)cc1F` (stereo not drawn), for which the inhibition was 32.2% (active).
Under `O=C(COC(=O)c1ccc2[nH]c3c(c2c1)CCCC3)Nc1ccc(N2CCOCC2)cc1` stands -55.7% (inactive); under `CC(CCc1ccccc1)NC(=O)c1cc2cc(Oc3ccccc3)ccc2[nH]1` (stereo not drawn), 8.29% (inactive); under `CCCOc1ccc(C2Nc3ccccc3S(=O)(=O)N2Cc2ccccc2)cc1OCC` (stereo not drawn), 11% (inactive).
Under `CC(=O)Nc1ccc(S(=O)(=O)NCc2ccc(C(=O)NCc3ccc(C)cc3)cc2)cc1` stands -1.25% (inactive); under `O=C(Cn1c(=O)n(Cc2ccc3c(c2)OCO3)c(=O)c2ccccc21)NCc1ccco1`, 33% (active).
In the case of `O=C(Nc1nnc(-c2cccs2)o1)C1CCCCC1`, the inhibition was 10.9% (inactive).
With `Cc1cccc(N2CC(C)Cn3c2nc2c3c(=O)n(CC(=O)OCc3ccccc3)c(=O)n2C)c1` (stereo not drawn), the inhibition is -36.6% (inactive).
For `O=C(Cn1cnc2ccccc21)N1CCCc2ccccc21`, the inhibition is -7.37% (inactive).
For the compound `CNc1nc(C2CCCN(C(=O)C3CCCCC3)C2)nc2c1CNCC2` (stereo not drawn), the inhibition is -11.2% (inactive).
`COc1ccc(-c2nc3c(c(=O)c4ccccc4n3C)c(=O)n2CCc2ccc(OC)c(OC)c2)cc1`: the inhibition is 7.98% (inactive).
Then `Cc1ccccc1CNS(=O)(=O)c1c[nH]c2ncccc12`, with -1.83% (inactive).
Then `O=C(COC(=O)C1CCN(S(=O)(=O)c2c(Cl)cccc2Cl)CC1)Nc1ccc2c(c1)CCC2`, with 11.6% (inactive); and `O=C(Nc1ccc2cn[nH]c2c1)c1cnn(-c2ccccc2)n1`, with -23.9% (inactive).
Under `O=c1[nH]c2c(-c3ccccn3)nsc2c(=O)n1Cc1cccnc1` stands 2.65% (inactive); under `O=C(c1ccccc1)N1CCC(c2nc3c(nnn3Cc3c(Cl)cccc3Cl)c(=O)[nH]2)CC1`, -14.3% (inactive); under `Cc1cnc(NC(=O)Cn2cnc3c2c(=O)n(C)c(=O)n3C)s1`, 30.8% (active).
As to `COC(=O)c1ccc(NC(=O)CSc2nnc(C(C)Oc3ccccc3)n2C)cc1` (stereo not drawn), the inhibition was 25.4% (inactive).
Then `CC(=O)N1C[C@H]2C3(CCN(C(=O)c4ccccc4)CC3)CC[C@@]2(C(=O)N(C)C)C1`, with 25.8% (inactive).
Then `Cc1ccc(S(=O)(=O)NCc2c(-c3ccccc3)c3cc(C)ccc3[nH]c2=O)cc1`, with -9.29% (inactive).
Then `O=C(NCc1cccnc1-c1ccc(F)cc1)C1CCC1`, with 21.3% (inactive); and `O=C(Cc1cccc2ccccc12)Nc1nc2ccc(F)cc2s1`, with 53.9% (active).
Turning to `CC(C)Cc1cc(C(=O)N2CCOC(c3nccnc3N)C2)n(C)n1` (stereo not drawn), the inhibition is 10.1% (inactive).
Then `COc1ccc(C(=O)NCC(=O)Nc2nc3ccccc3[nH]2)c(C)c1`, with 9.21% (inactive); and `COC(=O)COc1cccc2c(=O)n(CC(=O)N3CCc4ccccc43)ccc12`, with 37% (active).
Take `COc1ccc(CCNC(=O)c2ccc3ccccc3c2)cc1OC`: the inhibition is -12.8% (inactive).
Then `O=C(c1nc(-c2cnccn2)no1)N1CCN(c2ccccc2F)CC1`, with -11.4% (inactive); and `COc1ccc(OCC(=O)Nc2noc(-c3ccccc3)n2)cc1`, with 24.4% (inactive).
Then `Cc1nn(-c2ccc(F)cc2F)c2c1C(C(=O)c1cc3ccccc3o1)CC(=O)N2` (stereo not drawn), with 33.3% (active); and `CC(=O)CCC(=O)Nc1ccc(-c2nnc3n2CCCCC3)cc1`, with -1.55% (inactive).
Consider `C=C1C(=O)O[C@H]2C=C(C)C=C[C@@]3(C)CC[C@@]1(O)[C@H]23`, for which the inhibition is 7.94% (inactive).
Turning to `Cc1cnc(C(=O)N2CCC3(CC2)CC(OCC2CC2)CO3)cn1` (stereo not drawn), the inhibition is -3.6% (inactive).
Consider `CC1CCCN(c2ccc(-c3nc(-c4cccnc4)no3)cc2[N+](=O)[O-])C1` (stereo not drawn), for which the inhibition was -2.58% (inactive).
For `Fc1cccc(Nc2nc(-c3ccncc3)nc3c2CCC3)c1`, the inhibition was 23.2% (inactive).
Under `O=C(OCC(=O)N1CCc2ccccc21)c1cccc([N+](=O)[O-])c1` stands -2.1% (inactive).
Under `Clc1ccc(C2NC3=NCN(Cc4ccco4)CN3c3nc4ccccc4n32)cc1` (stereo not drawn) stands 36.4% (active); under `CCc1ccc(NC(=O)N2CCC3(CC2)COc2ccccc2S(=O)(=O)N(C)C3)cc1`, -0.131% (inactive); under `CCCCCCSc1ncnc2c1sc1nc(-c3ccccc3)c3c(c12)CC(C)(C)OC3`, -3.25% (inactive).
Consider `Cc1nn(-c2ccccc2)c(C)c1S(=O)(=O)N1CCN(c2ccccn2)CC1`, for which the inhibition is -17.2% (inactive).
Take `CSc1nccc(-c2ccc(F)cc2)c1C#N`: the inhibition was 30.3% (active).
Then `Cc1cc(NC(=O)COC(=O)c2cccc(C)c2O)ccc1Br`, with 6.49% (inactive).
Under `COc1ccc(CCC(=O)Nc2ccc3nc(N4CCOCC4)cc(C)c3c2)cc1` stands -2.1% (inactive); under `CN(C)c1ccc(CNC(=O)c2cc(CN3CCOCC3)on2)cc1`, 22% (inactive); under `C=C1CC[C@@H]2[C@@]3(C)CCC(=O)C(C)(C)[C@@H]3CC[C@@]2(C)[C@]12Cc1c(c(C)c(C)oc1=O)O2`, 30.3% (active).
Under `CC(C)(C)C(=O)N1CCC2(COCc3cnc(NCc4ccco4)nc32)C1` (stereo not drawn) stands 2.12% (inactive); under `COc1ccc(-c2noc(C3(c4ccccc4)CCOCC3)n2)cc1`, 32.8% (active); under `O=C(NCc1ccc2c(c1)OCO2)c1nc(-c2cccnc2)no1`, 2.73% (inactive).
Consider `COc1ccc(SCc2nc(N)nc(Nc3ccccc3)n2)cc1`, for which the inhibition was -33% (inactive).
Under `O=C(CSc1nccn1C1CCCCC1)Nc1ccccc1F` stands 24.6% (inactive); under `CC(C)=CCC(O)C1=CC(=O)c2c(O)ccc(O)c2C1=O` (stereo not drawn), 74.5% (active).
Then `Cc1cccc(NS(=O)(=O)c2ccc3nnc(C)n3c2)c1`, with -4.01% (inactive); and `Cc1cccc(NC(=O)Nc2ccc3c(c2)N(S(=O)(=O)c2ccccc2)CC3)c1C`, with 30.5% (active); and `COCCN1C(=O)Cc2c(C)nc(C3(C)CCCN(c4cc(C)ncn4)C3)nc21` (stereo not drawn), with -104% (inactive).
Consider `CC(=O)Nc1ccc(S(=O)(=O)N2CCC(CC(=O)NC(C)c3ccccc3)CC2)cc1` (stereo not drawn), for which the inhibition was 31.5% (active).
Regarding `O=C(CCC(=O)N(c1ccccc1)c1ccccc1)Nc1ccccc1`, the inhibition was -16.4% (inactive).
Under `O=C(Nc1ccc(C(F)(F)F)cc1)N1CCc2[nH]cnc2C1c1ccncc1` (stereo not drawn) stands 13% (inactive); under `CC(C)(C)C(=O)Cn1c(=O)n(Cc2ccco2)c(=O)c2ccccc21`, 1.71% (inactive); under `CSCC[C@H](NC(=O)N1CCn2c1nc1ccccc12)C(=O)NCc1ccc2c(c1)OCO2`, 43.3% (active).
Then `CCN1CCN(S(=O)(=O)c2ccc3c(c2)CC(C)N3C(=O)C2CC2)CC1` (stereo not drawn), with 2.83% (inactive); and `CCc1ccc(-n2nnc(C(=O)Nc3nnc(CC)s3)c2C)cc1`, with 30.5% (active); and `CN(C(=O)CSCc1nc(-c2ccc(F)cc2)no1)c1ccc(F)cc1`, with -1.42% (inactive).
Under `Cc1ccc(Cc2nc(CC(=O)Nc3ccc(F)cc3F)n[nH]2)cc1` stands -1.22% (inactive); under `Cc1cc(C2CN(C(=O)c3cn4c(C)cccc4n3)CCO2)nc(C)n1` (stereo not drawn), 2.35% (inactive); under `Cc1nnn(C23CC4CC(CC(C(=O)NC5CCCC5)(C4)C2)C3)n1`, 21.2% (inactive).
On to `Cc1ccc(Nc2nc(C(=O)NCCN3CCCCC3C)cc3occc23)cc1Cl` (stereo not drawn), for which the inhibition was -102% (inactive).
Turning to `O=C(c1cnc2sc3c(n2c1=O)CCC3)N1CCCCC1`, the inhibition was -37.1% (inactive).
Under `CC(=O)Nc1cccc(NC(=O)CSc2cn(CC(=O)N3CCC(C)CC3)c3ccccc23)c1` stands -1.08% (inactive); under `COc1cc(C)c(CN2CCC(c3cc(=O)[nH]c(C)n3)C2)cc1C` (stereo not drawn), 8.61% (inactive); under `COCc1ccc(C(=O)N2CCC3(CC2)CNC(=O)c2ccccc2O3)cc1`, 14.1% (inactive).
As to `CCCCS(=O)(=O)N1C[C@H]2CC[C@@]3(N=C(C)N(CC4CC4)C3=O)[C@H]2C1`, the inhibition is 12.5% (inactive).
As to `O=C(C1CCOCC1)N1CCc2nc3ccccc3n2C(Cc2ccccc2)C1` (stereo not drawn), the inhibition is 8.3% (inactive).
Take `CCOc1ccc(N(CC(=O)Nc2ccc(S(=O)(=O)Nc3cc(C)ccc3C)cc2)S(C)(=O)=O)cc1`: the inhibition was 1.87% (inactive).
Under `COc1cc(OC)cc(C(=O)Nc2cccc(CCc3nc4ccc(C)cc4[nH]3)c2)c1` stands 26% (inactive); under `CC(C)(C)c1ccc(-c2nnc3n2-c2ccccc2SC3)cc1`, 56.7% (active); under `Cc1ccccc1CC(=O)Nc1ccc(-n2ccnc2C)nc1`, -47.4% (inactive).
For the compound `Cc1cccc(NC(=O)c2ccc(N3CCC(C)CC3)c([N+](=O)[O-])c2)c1C`, the inhibition was -29.1% (inactive).
Under `Cc1ccc(N(C)C(=O)C2CCC(=O)N2S(=O)(=O)c2ccccc2)cc1` (stereo not drawn) stands 20.6% (inactive).
With `O=C1Nc2cc(C(=O)N3CCC4(CC3)OCCO4)ccc2N2C(=O)CCC12` (stereo not drawn), the inhibition was 1.12% (inactive).
Then `Cc1ccc(NC(=O)c2ccc3c(c2)N(S(C)(=O)=O)CC3)cc1C`, with -53.8% (inactive); and `Cc1ccc2c(c1)C(c1ccc(F)cc1)N(C(=O)CC1CCCCC1)CC(=O)N2` (stereo not drawn), with 26.9% (inactive); and `COc1ccc(C(NC(=O)CN(C)Cc2ccc3c(c2)OCO3)c2ccccc2)cc1` (stereo not drawn), with 42% (active).
Under `O=C(CN1C(=O)c2cccnc2Sc2ccccc21)Nc1ccc(F)cc1F` stands -96.8% (inactive); under `O=S(=O)(c1ccccc1)N1CCC(n2cnnc2-c2ccccc2)CC1`, -0.303% (inactive).
`Cc1ccc(-c2cc(C(F)F)n3ncc(C(=O)NCC(C)C)c3n2)cc1`: the inhibition is 38.7% (active).
Under `CCC(=O)c1ccc(OCC(=O)Nc2ccc3c(c2)CCC3)cc1` stands -0.468% (inactive); under `CCN1CCCCC12Cc1ccccc1CN(S(C)(=O)=O)C2` (stereo not drawn), 1.88% (inactive); under `CCOc1ccc(Nc2cc(C(=O)NCCN3CCCC3)c3ccccc3n2)cc1`, 29.9% (inactive).
Then `CCN(C(=O)c1nc(-c2cccc(F)c2)n2c1CCCCC2)c1ccccc1`, with -10.9% (inactive); and `Cc1ccc(CS(=O)(=O)N2CCC(C(=O)N3CCC(C)CC3)CC2)cc1`, with 9.43% (inactive).
Regarding `CC(OC(=O)c1cn(-c2ccccc2)nc1-c1cccnc1)C(=O)Nc1cccc(S(=O)(=O)N(C)C)c1` (stereo not drawn), the inhibition is 55.1% (active).
Under `O=c1c2cnc(N3CCCCC3)nc2ccn1Cc1cccnc1` stands 1.8% (inactive).

A word on the inhibition: it is the relative decrease from the control value, in per cent.
